From PubChem
The full list was thinned out, with hits kept by preference.
Cycloheximide cs – Cycloheximide Counterscreen for Small Molecule Inhibitors of Shiga Toxin | cell reporter, cycloheximide protein synthesis inhibition counterscreen | max response, % | actives 12% (n = 300,000); in the data active = max response mostly above about 13%, no sharp cut-off; inactive = mostly below about 14%; note: read at 38.3 µM for the half of the compounds with a filed dose; 0% is about no effect
SARS PLP yeast – qHTS of Yeast-based Assay for SARS-CoV PLP; S. cerevisiae expressing SARS-CoV PLpro, growth rescue; actives 0.19% (n = 330,000); Potency, µM (doses to about 32.9 µM), for inactives: at the highest dose activity, positive = growth rescue, actives largely listed as activators; note: potency is the fitted concentration of half-maximal effect; 0% is about no effect; nearly all actives have a fitted effect of over 55% in size
LmPK inh – qHTS Assay for Inhibitors of Leishmania Mexicana Pyruvate Kinase (LmPK); Q27686; purified LmPK, Kinase-Glo ATP luminescence, 1 h; Potency, µM (doses to about 57.5 µM), for the others: at the top dose activity change, negative = inhibition, hits mostly inhibitors; actives 0.37% (n = 290,000); AID 1721, 2009; active = well fitted curve in the direction sought with a large enough effect; an effect the other way counts as inactive or inconclusive; note: potency is the fitted concentration of half-maximal effect; % is set by controls: 0 for no effect and ±100 for the full control effect
Target sequence (Q27686 whole entry, looked up): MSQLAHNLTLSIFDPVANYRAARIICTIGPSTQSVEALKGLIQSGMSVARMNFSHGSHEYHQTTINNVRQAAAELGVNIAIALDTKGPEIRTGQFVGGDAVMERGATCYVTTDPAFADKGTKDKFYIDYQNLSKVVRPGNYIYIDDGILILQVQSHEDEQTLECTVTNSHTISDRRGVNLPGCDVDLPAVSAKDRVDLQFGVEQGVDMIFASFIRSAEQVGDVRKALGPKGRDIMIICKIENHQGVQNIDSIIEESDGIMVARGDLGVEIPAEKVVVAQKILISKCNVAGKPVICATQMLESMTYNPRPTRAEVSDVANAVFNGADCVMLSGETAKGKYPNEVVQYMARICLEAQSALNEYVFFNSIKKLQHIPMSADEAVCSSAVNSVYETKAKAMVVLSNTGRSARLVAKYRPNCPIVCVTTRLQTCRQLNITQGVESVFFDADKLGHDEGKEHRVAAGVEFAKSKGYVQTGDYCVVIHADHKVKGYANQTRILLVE
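qHTS format; LmPK 0.1 nM; substrates PEP 0.5 mM and ADP 0.1 mM. One-hour room-temperature incubation, then coupled luciferase luminescence; 0.5 nM enzyme wells mark activation.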
Shiga inhibitor – A qHTS for Small Molecule Inhibitors of Shiga Toxin. Vero cells, Shiga toxin protein synthesis inhibition reporter. inhibition, % at 38.7 µM. actives 9.2% (n = 290,000); in the data active = inhibition mostly above about 28%, no sharp cut-off; inactive = mostly below about 43%; note: 0% is about no effect
NS1 function inh – qHTS Assay for Inhibitors of Influenza NS1 Protein Function | Potency, µM (titrated, usually from 46.1 µM), inactives show top-dose activity, positive = more growth | actives 0.4% (n = 270,000) | AID 2326, 2010; note: potency is the fitted concentration of half-maximal effect; actives are rising curves; nearly all actives have a fitted effect of over 50% in size
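Read-out: OD600 growth recovery of NS1-expressing budding yeast. Cells grown overnight at 30C in -URA glucose medium, washed, resuspended and diluted 1:100 in 2% galactose assay medium, pH 6.0. Same strain lacking NS1 served as positive control.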
TbPYK inhibitor – qHTS of Trypanosoma Brucei Inhibitors. pyruvate kinase (Trypanosoma brucei), Q57TT1. TbPYK enzyme, Kinase-Glo Plus ATP luminescence, 45 min. Potency, µM (titrated, usually from 76.8 µM), without a hit: at the highest dose activity, negative = inhibition, most hits filed as inhibitors. actives 0.12% (n = 410,000). AID 624173, 2012; active = well fitted curve in the direction sought with a large enough effect; an effect the other way counts as inactive or inconclusive; note: potency is the fitted concentration of half-maximal effect; % is set by controls: 0 for no effect and ±100 for the full control effect; nearly all actives have a fitted effect of over 50% in size
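In this concentration-response screen, enzyme-free wells defined baseline while DMSO plates tracked drift. Each reaction combined TbPYK, substrate, compound and 130 uM ADP for 45 min at room temperature. Kinase-Glo Plus luminescence gave the signal.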
* hit, by the source's call. Unless noted, calls come from the whole dose curve.

For O=C(CSc1nc2ccccc2[nH]1)Nc1ccc(N2CCOCC2)cc1 the results were Cycloheximide cs 16*, SARS PLP yeast -1%, LmPK inh -7%, Shiga inhibitor 30*, NS1 function inh 6% and TbPYK inhibitor -4%.
For Cc1ccccc1OCc1nc2ccccc2c(=O)n1/N=C/c1cccc([N+](=O)[O-])c1 the results were Cycloheximide cs 23*, SARS PLP yeast 10%, LmPK inh 0%, Shiga inhibitor active, NS1 function inh 5% and TbPYK inhibitor -8%.
`Oc1csc(Cc2nc(-c3ccccc3F)cs2)n1` gave Cycloheximide cs 47*, SARS PLP yeast 1%, LmPK inh -9%, Shiga inhibitor 78* and TbPYK inhibitor -10%.
`CC(=O)O[C@H]1CC[C@@]2(C)C(=CCC3C2CC[C@]2(C)C(c4cccnc4)=CCC32)C1` (stereo partly specified) gave TbPYK inhibitor -2%.
Screening COCC(C)NC(=O)c1ccc2c(c1)S(=O)(=O)c1ccccc1C2=O (stereo unspecified) returned Cycloheximide cs 9, SARS PLP yeast 6%, LmPK inh 0%, Shiga inhibitor -13, NS1 function inh 1% and TbPYK inhibitor -6%.
`COc1cc(C(O)CO)ccc1OS(=O)(=O)O` (stereo unspecified) gave NS1 function inh -6% and TbPYK inhibitor 0%.
For O=C(COC(=O)c1ccccc1Br)NCCN1C(=O)CSC1=O the results were Cycloheximide cs 20*, SARS PLP yeast -6%, LmPK inh 2%, Shiga inhibitor 109* and TbPYK inhibitor 5%.
Screening CC(CC(=O)O)(CC(=O)O)C(=O)O returned NS1 function inh -2%.
Screening Clc1ccccc1-c1nnc(SCc2nc(-c3ccccc3)no2)n1-c1ccccc1 returned TbPYK inhibitor 4%.
`Cc1ccc(NC(=O)N2CCCC(c3ccccc3)C2)cc1` (stereo unspecified) gave Cycloheximide cs 22*, SARS PLP yeast 0%, LmPK inh -2%, Shiga inhibitor 26, NS1 function inh -6% and TbPYK inhibitor 0%.
`Cc1nn(-c2ccc3ccccc3c2)c(=O)c2ccccc12` gave Cycloheximide cs 51*, SARS PLP yeast -1%, LmPK inh -1%, Shiga inhibitor 115*, NS1 function inh -8% and TbPYK inhibitor -6%.
`CCc1ccc(NC(=O)N2CCC(c3ccccc3)C2)cc1` (stereo unspecified) gave Cycloheximide cs 39*, SARS PLP yeast 3%, LmPK inh -4%, Shiga inhibitor 108* and TbPYK inhibitor 3%.
For O=C(c1ccccc1)c1nn(-c2ccc(Cl)cc2)c(=O)cc1C(F)(F)F the results were Cycloheximide cs 13*, SARS PLP yeast -3%, LmPK inh 1%, Shiga inhibitor 33*, NS1 function inh -48% and TbPYK inhibitor 2%.
Cc1cc(NC(=O)c2cc(-c3ccccc3)on2)no1 was read as Cycloheximide cs -4, SARS PLP yeast -2%, LmPK inh -9%, Shiga inhibitor -11, NS1 function inh -2% and TbPYK inhibitor 0%.
`Cc1ccc(Nc2ncnc3sc(C)c(C)c23)cc1` gave Cycloheximide cs 24*, SARS PLP yeast 13%, LmPK inh 1%, Shiga inhibitor 79*, NS1 function inh -13% and TbPYK inhibitor -1%.
CN(c1nc2ccccc2nc1Cl)S(=O)(=O)c1ccccc1 was read as Cycloheximide cs 27*, SARS PLP yeast -3%, LmPK inh 0%, Shiga inhibitor 45*, NS1 function inh -5% and TbPYK inhibitor -2%.
For CC(C)(C)NC(=O)C(=O)N/N=C/c1ccc(Br)cc1 the results were Cycloheximide cs 15, SARS PLP yeast -3%, LmPK inh 1%, Shiga inhibitor 13, NS1 function inh -8% and TbPYK inhibitor 5%.
For Cc1onc(-c2c(F)cccc2Cl)c1C(=O)Nc1ccc(OC(C)C)cc1 the results were TbPYK inhibitor 2%.
Screening Cc1cc(C)c(-c2csc(NC(=O)C3=COCCO3)n2)c(C)c1 returned SARS PLP yeast -27% and TbPYK inhibitor 11%.
For Cc1nc(C)c(Cc2ccccc2Cl)c(=O)[nH]1 the results were Cycloheximide cs -2, SARS PLP yeast -16%, LmPK inh 1%, Shiga inhibitor 0, NS1 function inh 5% and TbPYK inhibitor -5%.
For CC(C)(C)S(=O)(=O)c1cnc2c(-c3ccc(Cl)cc3)cnn2c1N the results were Cycloheximide cs -4, SARS PLP yeast -2%, LmPK inh -1%, Shiga inhibitor -6, NS1 function inh 6% and TbPYK inhibitor 4%.
CCCc1cc(=O)oc2cc(OCC(=O)Nc3cc(C)on3)ccc12 was read as Cycloheximide cs 1, SARS PLP yeast 12%, LmPK inh 0%, Shiga inhibitor -1, NS1 function inh 7% and TbPYK inhibitor -9%.
N/C(=N\OC(=O)CCCOc1ccc(Cl)cc1Cl)c1ccncc1 was read as Cycloheximide cs 8, SARS PLP yeast -12%, LmPK inh 5%, Shiga inhibitor 28, NS1 function inh -41% and TbPYK inhibitor 4%.
For CC(OC(=O)c1cnc2ccccc2n1)c1ccccc1Cl (stereo unspecified) the results were Cycloheximide cs 36*, SARS PLP yeast -2%, LmPK inh -2%, Shiga inhibitor 69*, NS1 function inh -33% and TbPYK inhibitor 3%.
For CN(CC(=O)Nc1ccccc1Br)C(=O)CNC(=O)c1cccs1 the results were SARS PLP yeast 5% and TbPYK inhibitor 1%.
Screening O=c1c2ccccc2nc2oc3ccccc3n12 returned Cycloheximide cs 42*, SARS PLP yeast -7%, LmPK inh -18%, Shiga inhibitor 84*, NS1 function inh -13% and TbPYK inhibitor -20%.
`Clc1ccccc1OCc1nnc(-c2ccccc2)o1` gave Cycloheximide cs 46*, SARS PLP yeast -1%, LmPK inh 0%, Shiga inhibitor 67*, NS1 function inh -7% and TbPYK inhibitor -3%.
Screening CC(=O)c1ccc(OCC(O)CN2CCN(S(=O)(=O)c3c(C)c(C)cc(C)c3C)CC2)cc1 (stereo unspecified) returned Cycloheximide cs -1, SARS PLP yeast 1%, LmPK inh -5%, Shiga inhibitor -3, NS1 function inh 0% and TbPYK inhibitor 0%.
`Cc1cc(=O)n2nc(N3CCC(C(=O)NCc4ccccc4F)CC3)sc2n1` gave Cycloheximide cs -1, SARS PLP yeast 11µM*, LmPK inh -8%, Shiga inhibitor -11, NS1 function inh 9% and TbPYK inhibitor -5%.
Screening O=C(c1cccs1)N(C(=O)c1cccs1)c1ccc(Br)cn1 returned Cycloheximide cs 37*, SARS PLP yeast -32%, LmPK inh -25%, Shiga inhibitor 57, NS1 function inh -127% and TbPYK inhibitor 2%.
For CCOC(=O)C1CCCN(C2CC(=O)N(c3ccc(N4C(=O)CC(N5CCCC(C(=O)OCC)C5)C4=O)cc3)C2=O)C1 (stereo unspecified) the results were Cycloheximide cs -4, SARS PLP yeast 1%, LmPK inh 0%, Shiga inhibitor -12, NS1 function inh -3% and TbPYK inhibitor 0%.
